Test results published in paper PMC5540273 (PLoS ONE, 2017).

system: PRKCQ; settings: concentration: 1 μM, replicates: in singlicate; n = 1
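Further: KINOMEscan kinase panel screen.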

In order of rising “%Inh” value:
1. COc1cccc(C2=C(Nc3cc(Cl)c(O)c(Cl)c3)C(=O)NC2=O)c1 [SB-390767]  0%
2. Fc1ccc(-c2nc[nH]c2-c2ccncc2)cc1 [SB-217360]  0%
3. CNCc1ccc2nc(NC(=O)c3ccc(C(C)(C)C)cc3)cn2c1  0%
4. CCCCc1nn2ncccc2c1-c1ccnc(NC2CC2)n1 [GW684374]  0%
5. COc1ccc(Nc2nccc(NCCNC(=O)Nc3cc(C)ccc3C)n2)cc1 [GSK1379899]  0%
6. CC(=O)c1c(C)c2cnc(Nc3ccn(C)n3)nc2n(C2CCCC2)c1=O  0%
7. COc1ccc(Nc2nccc(N3CCC(NC(=O)C(C)c4ccc(Cl)cc4)CC3)n2)cc1 (stereo not drawn) [GSK1379812]  0%
8. COC(=O)c1cccc(NC(=O)NC2CCN(c3ccnc(Nc4ccc(F)cc4)n3)C2)c1 (stereo not drawn) [GSK1379725]  0%
9. COc1nccc(-c2c(-c3ccc(F)cc3)ncn2CCCN2CCOCC2)n1 [SB-282852]  0%
10. CNc1nc(-c2ccc3c(N)n[nH]c3c2)cc(N2C[C@@H](C(=O)Nc3ccccc3)CC[C@H]2C)n1 [GSK2298859]  0%
11. O=C1NC(=O)C(c2ccc(Cl)cc2)=C1Nc1ccc(O)cc1 [SB-340867]  0%
12. Cn1cnc2c(N)ncnc21 [SKF-97623]  0%
13. Cn1cncc1-c1cc2c(Nc3ccc(OCc4ccccc4)cc3)ncnc2cn1 [GW281179]  0%
14. CS(=O)(=O)CCNCc1nc(-c2ccc3ncnc(Nc4ccc5c(cnn5Cc5ccccc5)c4)c3c2)cs1.Cl.Cl [GW569716]  0%
15. COc1ccc(Nc2nccc(-c3ccc(NC(=O)c4cc5cc(F)ccc5[nH]4)cc3)n2)cc1 [GSK1229496]  0%
16. Cc1ccccc1-c1cc(-c2c[nH]nc2-c2ccccn2)ccn1 [GW680061]  2%
17. CS(=O)(=O)CCNCc1nc(-c2ccc3ncnc(Nc4ccc(OCc5ccccc5)c(Cl)c4)c3c2)cs1.Cl [GW582764]  3%
18. O=C(Nc1n[nH]c2nc(-c3ccco3)c(Br)cc12)C1CCN(Cc2ccccc2)C1.O=C(O)[C@H](O)[C@@H](O)C(=O)O (stereo not drawn) [SB-742034]  4%
19. COc1cc2ncnc(Nc3cccc(Br)c3)c2cc1OC.Cl [GI230329]  4%
20. CN1c2ccc(-c3ccc(C(N)=O)cc3)cc2-c2[nH]ncc2S1(=O)=O  5%
21. Cl.Cl.Cl.N#Cc1ccc(CCNc2nccc(-c3cccc(CN4CCNCC4)c3)n2)cc1 [GSK2137462]  5%
22. CC(C)c1cc(-c2ccc3c(N)n[nH]c3c2)nc(N)n1 [GSK2250882]  6%
23. Cc1ccc(NC(=O)Nc2ccccc2)cc1-c1ccc(C(=O)Nc2ccncc2)cc1 [GSK1398471]  8%
24. Cc1c(Cn2c(C)c(C)n3c(=O)cc(N4CCOCC4)nc23)cccc1C(F)(F)F [GSK2328680]  8%
25. CCc1ccc(-c2ccc3c(c2)-c2n[nH]cc2S(=O)(=O)N3C)cc1  8%
26. Cc1ccc(NC(=O)Nc2ccc(Cl)cc2)cc1-c1ccc(C(=O)Nc2ccncc2)cc1 [GSK1398472]  10%
27. Nc1cccc(-c2ccc3c(N)n[nH]c3c2)n1 [GSK2192730]  10%
28. Cc1nccc(-c2c(-c3ccc(F)cc3)ncn2CCCN2CCOCC2)n1.Cl [SB-282975]  14%
29. COc1ccc(-c2coc3ccc(-c4nnc(C)o4)cc23)cc1  19%
30. Fc1ccc(-c2nc3n(c2-c2ccncc2)CCS3)cc1 [GI98581]  21%
31. CC[C@@H]1CO[C@H](C(=O)Nc2ccccc2)CN1c1cc(-c2ccc3c(N)n[nH]c3c2)nc(NC)n1 [GSK2376236]  24%
32. CC(=O)c1cccc(NC(=O)NC2CCN(c3ccnc(Nc4ccc(F)cc4)n3)C2)c1 (stereo not drawn) [GSK1379710]  27%
33. Cc1ccc(-c2nc(Nc3ccncc3)c3ccccc3n2)s1 [GSK189015]  29%
34. COc1ccc(CSc2nnc(-c3ccc4nccn4c3)o2)cc1C(F)(F)F  30%
35. CCn1c(-c2c(N)noc2C)nc2cnccc21 [SB-737856]  32%
36. O=C(Nc1n[nH]c2cc(-c3ccsc3)ccc12)C1CC1 [SB-732932]  41%
